Vif-APOBEC3G blk: Vif-A3G binding inhibition; AID 602310; HeLa A3G-eYFP + Vif (tagged APOBEC3G with the HIV-1 protein that degrades it), YFP fluorescence, overnight; Potency, µM (doses to about 46.1 µM), inactives show top-dose activity, negative = active, most hits filed as inhibitors; Q9HC16; 0.076% of 410,000 active; further: potency means the concentration at half of the fitted maximal effect; on the % scale 0 is the no-effect control and ±100 the full control effect; nearly all actives have a fitted effect of over 60% in size
Target sequence (Q9HC16 whole entry, looked up): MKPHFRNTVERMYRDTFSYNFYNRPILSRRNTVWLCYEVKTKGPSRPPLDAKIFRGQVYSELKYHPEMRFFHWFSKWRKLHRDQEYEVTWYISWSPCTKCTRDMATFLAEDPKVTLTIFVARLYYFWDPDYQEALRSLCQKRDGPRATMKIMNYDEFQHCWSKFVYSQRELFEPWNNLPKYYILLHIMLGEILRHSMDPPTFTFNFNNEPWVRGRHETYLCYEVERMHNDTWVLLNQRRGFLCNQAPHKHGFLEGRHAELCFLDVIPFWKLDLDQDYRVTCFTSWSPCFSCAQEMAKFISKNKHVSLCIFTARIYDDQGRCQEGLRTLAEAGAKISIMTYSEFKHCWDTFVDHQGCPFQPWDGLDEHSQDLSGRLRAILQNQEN
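HeLa cells stably expressing Vif and C-terminally eYFP-tagged A3G, seeded overnight at 37 deg C, then exposed to compound by pintool overnight at 37 deg C. Rise in yellow fluorescence (Ex 488/Em 500-530, Acumen) marks blocked Vif-driven A3G degradation.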
Vif-APOBEC3F blk: blocks the Vif interaction with APOBEC3F. Potency, µM (series often up to 46.1 µM), without a hit: top-dose activity, negative = active. AID 602313. HeLa A3F-eYFP + Vif (tagged APOBEC3F with the HIV-1 protein that degrades it), YFP fluorescence increase. 0.2% of 390,000 active; further: potency means the concentration at half of the fitted maximal effect; % of control where 0% means no effect; nearly all actives have a fitted effect of over 65% in size
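Fluorescence increase (Ex 488/Em 500-530) after overnight compound treatment at 37 deg C flags inhibition of Vif-driven A3F-eYFP loss in stable HeLa A3F-eYFP/Vif cells seeded overnight beforehand.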
Pin1 inhibitor: inhibitors of human Pin1; AID 504891; 0.009% of 390,000 active; Pin1 FP peptide displacement, HiFluor488, 10 min; Q13526; Potency, µM (top dose mostly 115 µM), for inactives: at the top dose activity, negative = inhibition, hits mostly inhibitors; active means well fitted inhibition curve with a large enough effect in the polarisation, with a control signal flat, not every such curve was filed as active; inconclusive means small, poorly fitted or top-dose-only effect, or effect the other way, or a change in a side signal; inactive means no such curve, though single readings can be large or run the other way; the % refers to the polarisation; further: potency means the concentration at half of the fitted maximal effect; on the % scale 0 is the no-effect control and ±100 the full control effect
LDHA block: LDHA (human) enzyme inhibition | AID 1347041 | 0.15% of 480,000 active | purified LDHA, NADH/diaphorase-resazurin fluorescence; active compounds read low | activity change, % (values are at about 110 or 230 µM); in the data active means activity change below about -30%; inconclusive means mostly about -25% to -30%;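 further: plate controls were DMSO wells for no effect and wells without enzyme for full effect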
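Human LDH5 at 2 nM final in Tris HCl pH 7.4 with 0.06 mM NADH and 0.2 mM pyruvate, reacted 5 minutes at room temperature. Remaining NADH coupled via diaphorase/resazurin; resorufin fluorescence read at 0 and 20 minutes, normalized to enzyme-free and DMSO wells.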
IDH1 R132H inh: blocks human mutant IDH1 R132H enzyme; IDH1-R132H enzyme, NADPH consumption, diaphorase/resazurin fluorescence; 0.093% of 390,000 active; Potency, µM (highest dose often 76.6 µM), for inactives: at the top dose activity change, negative = inhibition, usual class: inhibitors; AID 602179; further: potency means the concentration at half of the fitted maximal effect; on the % scale 0 is the no-effect control and ±100 the full control effect; nearly all actives have a fitted effect of over 65% in size
Target sequence (O75874 whole entry R132H, stated change not applied): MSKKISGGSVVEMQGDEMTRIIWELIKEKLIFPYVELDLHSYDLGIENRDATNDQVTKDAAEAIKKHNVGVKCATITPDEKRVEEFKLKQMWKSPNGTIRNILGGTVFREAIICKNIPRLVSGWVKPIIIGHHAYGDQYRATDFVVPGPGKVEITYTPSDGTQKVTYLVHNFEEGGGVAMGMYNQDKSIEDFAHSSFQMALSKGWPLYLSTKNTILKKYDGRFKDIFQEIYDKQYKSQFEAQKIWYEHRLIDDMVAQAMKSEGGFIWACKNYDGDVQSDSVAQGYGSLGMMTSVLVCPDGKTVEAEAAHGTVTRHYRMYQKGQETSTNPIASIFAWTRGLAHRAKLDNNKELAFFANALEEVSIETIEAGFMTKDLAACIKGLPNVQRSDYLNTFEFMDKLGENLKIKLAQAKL
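IDH1-R132H (0.5 ug/mL dispensed) in pH 7.5 Tris buffer was preincubated 30 min with compound, then given a substrate mix of 0.016 mM NADPH and 2 mM alpha-KG for 80 min at room temperature; remaining NADPH was read by diaphorase/resazurin fluorescence.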
PGK inhibitor: inhibitors of T. brucei phosphoglycerate kinase | P07378 | PGK/GAPDH coupled, Kinase-Glo luminescence, 60 min | Potency, µM (titrated, usually from 57.5 µM), inactives show at the highest dose activity change, negative = inhibition, most hits filed as inhibitors | 0.043% of 380,000 active | AID 602233; further: potency means the concentration at half of the fitted maximal effect; on the % scale 0 is the no-effect control and ±100 the full control effect; nearly all actives have a fitted effect of over 60% in size
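Recombinant glycosomal PGK reaction used 1,3-bisphosphoglycerate generated in-well by GAPDH (100nM final) in 100mM TEA pH 7.6, 5mM MgCl2, 0.01% Tween-20. After 60 minutes at room temperature, ATP was read by Kinase-Glo Plus luminescence end-point.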
Resorufin autofl: autofluorescence interference, mutant IDH1 hit counter-screen. shares compounds with IDH1 R132H inh. Resorufin detection reagent fluorescence interference, cell-free. inhibition of signal, % at 51.2 µM. 750 tested, under 10 active. AID 623980;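 further: 0% = wells with normal resorufin and full inhibition = wells lacking resorufin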
WT IDH1 inh: wild-type IDH1 (human) inhibition counterscreen. shares compounds with IDH1 R132H inh. Potency, µM (titrated, usually from 115 µM), for the others: at the highest dose activity change, negative = inhibition, hits mostly inhibitors. WT IDH1 enzyme, NADPH diaphorase/resazurin fluorescence. AID 623995. 9% of 750 active;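 further: potency means the concentration at half of the fitted maximal effect; 0% = full WT IDH1 enzyme control and full inhibition = no enzyme wells; nearly all actives have a fitted effect of over 55% in size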
IDH1 R132H conf: mutant IDH1 (human) inhibition, confirmed; shares compounds with IDH1 R132H inh; IDH1 R132H enzyme, NADPH diaphorase/resazurin fluorescence; Potency, µM (top dose mostly 76.6 µM), for inactives: top-dose activity change, negative = inhibition, hits mostly inhibitors; 83% of 750 active; AID 624002; further: potency means the concentration at half of the fitted maximal effect; nearly all actives have a fitted effect of over 50% in size
* marks the source's active call; other numbers are inactive results; i = inactive; ? = inconclusive; · = no result shown. Shown are actives, neighbours in structure and some others; about 0.49% of the full set was active somewhere. Unless noted, the call rests on the fitted dose curve; in most records, active means well fitted curve in the direction sought with a large enough effect; inconclusive means small, poorly fitted or top-dose-only effect, or another doubt; inactive means no such curve, though single readings can be large; an effect the other way counts as inactive or inconclusive.

SMILES | Vif-APOBEC3G blk | Vif-APOBEC3F blk | Pin1 inhibitor | LDHA block | IDH1 R132H inh | PGK inhibitor | Resorufin autofl | WT IDH1 inh | IDH1 R132H conf
COCCN1C(=O)c2oc3ccccc3c(=O)c2C1c1ccc(OC)c(OC)c1 (configuration not stated) | -2% | -1% | -15% | -1 | 13% | 28µM* | · | · | ·
NS(=O)(=O)c1ccc(Nc2c([N+](=O)[O-])cncc2[N+](=O)[O-])cc1 | -1% | -20% | -8% | -33* | 21% | -3% | · | · | ·
CCOC(=O)Cn1c2ccccc2c2nc3ccccc3nc21 | 2% | ? | -2% | 4 | 10% | i | · | · | ·
CCOC(=O)c1ccccc1NC(=O)c1cn(CC(C)C)c(=O)c2cc(OC)c(OC)cc12 | -1% | -4% | 5% | -2 | 45µM* | 11% | -7 | 1% | 14µM*
CCCc1nn(C)c2c(=O)[nH]c(-c3cc(S(=O)(=O)Nc4ccccc4)ccc3OCC)nc12 | · | · | · | -1 | · | · | · | · | ·
NC(=O)CSc1nc2c(c(=O)n1-c1ccccc1)C1(CCCCC1)Cc1ccccc1-2 | 0% | -26% | 9% | 5 | 52µM* | -8% | -2 | 0% | 25µM*
CCOC(=O)C1=C(O)c2ccccc2C(=O)/C1=C\c1ccc(CC)cc1 | ? | 22µM* | -5% | 91 | 12% | i | · | · | ·
CCC(C(=O)NCc1ccc(OC)cc1)c1ccccc1 (configuration not stated) | · | · | · | 8 | · | · | · | · | ·
O=c1[nH]c(CSc2nnc(-c3ccccc3)n2-c2ccccc2)nc2ccccc12 | -8% | -8% | 7% | 4 | -17% | 2% | · | · | ·
CN(CC(=O)Nc1ccc(Cl)c(C(F)(F)F)c1)CC(=O)NC1CCCC1 | · | · | · | 1 | · | · | · | · | ·
COc1ccc(-c2nn3c(-c4ccccc4C)nnc3c3ccccc23)cc1 | -3% | 0% | 0% | -3 | ? | i | -2 | 2% | 22µM*
Cc1nc2ccc(Cl)cc2cc1C(=O)N1CCN(CC(=O)N2CCCCC2C)CC1 (configuration not stated) | · | · | · | 3 | · | · | · | · | ·
O=[N+]([O-])c1ccc(Cl)c(/C=N/Nc2nc(Cl)c(Cl)cc2Cl)c1 | · | · | · | 2 | · | · | · | · | ·
CC(=O)Nc1ccc(NS(=O)(=O)c2ccccc2C#N)cc1Cl | · | · | · | -2 | · | · | · | · | ·
Cc1cccc(N(C(=O)c2snc(C(N)=O)c2N)C(C(=O)NCc2ccccc2)c2ccncc2)c1 (configuration not stated) | 0% | 4% | -4% | -6 | ? | i | -6 | 8% | 35µM*
Cc1ccc(-c2n[nH]c3c2C(c2ccccc2Cl)N(c2ccc(C(=O)O)cc2)C3=O)cc1 (configuration not stated) | -6% | -6% | -11% | -5 | 11µM* | -18% | -11 | 35µM* | 7.1µM*
O=S(=O)(c1ccc2nc(N3CCN(c4ccc(F)cc4)CC3)ccc2c1)N1CCCC1 | · | · | · | -11 | · | · | · | · | ·
CCOc1c(Br)cc(/C=C/C(=O)c2cccc(OC)c2)cc1OC | · | · | · | -2 | · | · | · | · | ·
Cc1cccc(C(=O)NCCC(=O)N2CCc3ccccc3C2)c1 | 0% | -4% | 4% | -5 | 9% | i | · | · | ·
CCOc1cc(C2c3c(-c4ccccc4O)n[nH]c3C(=O)N2CCc2ccccc2)ccc1O (configuration not stated) | -9% | -3% | 4% | -9 | ? | 1% | -3 | 9% | ?
O=C(O)c1ccc(N2C(=O)c3[nH]nc(-c4ccccc4)c3C2c2cccc(F)c2)cc1 (configuration not stated) | 3% | -5% | -10% | -6 | ? | 7% | -5 | -18% | 32µM*
CC(=O)C1=C(c2ccccc2)N(C(C)=O)n2c(C)nnc2S1 | -1% | -15% | -8% | -3 | 29µM* | -13% | -6 | -130% | 6.3µM*
COc1cccc(-n2c(SCC(N)=O)nc3c(c2=O)C2(CCCC2)Cc2ccccc2-3)c1 | · | · | · | -7 | · | · | · | · | ·
O=S1(=O)N=C(N(CCO)/N=C/c2ccc(Cl)cc2)c2ccccc21 | -1% | -8% | -2% | -4 | -3% | i | · | · | ·
C[C@@H]1CN([C@H](C)CO)S(=O)(=O)c2ccc(C#Cc3ccccc3F)cc2O[C@H]1CN(C)C(=O)c1ccc2c(c1)OCO2 | -4% | -1% | · | 2 | ? | i | -1 | 5% | 5.6µM*
SMILES | Vif-APOBEC3G blk | Vif-APOBEC3F blk | Pin1 inhibitor | LDHA block | IDH1 R132H inh | PGK inhibitor | Resorufin autofl | WT IDH1 inh | IDH1 R132H conf
COC(=O)c1ccc(NC2(C#N)C(=O)Nc3ccccc32)cc1 (configuration not stated) | ? | -13% | ? | 1 | ? | i | -1 | 64% | 45µM*
CC(C)CNc1nnnc2c1sc1nc(N3CCOCC3)c3c(c12)CC(C)(C)SC3 | 1% | 0% | 50% | 5 | ? | i | 10 | ? | ?
COCCn1ccc2c(OCC(=O)Nc3ccccc3)cccc2c1=O | · | · | · | -6 | · | · | · | · | ·
Cc1cccc(Nc2nc(N)c([N+](=O)[O-])c(NCc3ccco3)n2)c1 | -11% | 2% | 4% | -5 | -27% | 3% | · | · | ·
O=C(CCC(=O)Nc1ccc(F)cc1)N/N=C/c1ccc(O)cc1O | -5% | -14% | 1% | 10 | -15% | 7% | · | · | ·
CC(C)c1ccc(CNC(C)(C)CO)cc1 | · | · | · | -1 | · | · | · | · | ·
O=C1CCCC2=C1C(c1ccc(O)c(Br)c1)C1=C(CCCC1=O)N2c1ccccc1 | -23% | -8% | 4% | -4 | ? | -7% | 6 | 11% | ?
Cc1ccccc1N(C(=O)Cc1c[nH]c2ccccc12)C(C(=O)NC1CCCCC1)c1ccco1 (configuration not stated) | -1% | -1% | -7% | -6 | ? | -6% | -1 | 0% | 13µM*

From PubChem
